# Assay results from PubChem BioAssay (EPA / NIEHS).
# Inconclusive results are not listed. Active and inactive are the calls of the source. The calls were made as follows, unless noted: active = hit-call score of the fitted dose curve at least 0.9, where 1 is the maximum; inconclusive = response in the unintended direction; inactive = score below 0.9.
# Columns and labels:
# [1] = IUF_NPC2b_neuronal_migration_120hr: Leibniz Research Institute for Environmental Medicine (IUF) 120-hour Neural Progenitor Cell Migration Assay for Neuron Migration (NPC2b) (AID 2284300; active = hit-call score of the fitted dose curve at least 0.9, where 1 is the maximum; inactive = score below 0.9)
# Procedure, shortened: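 Neurons identified by TUBB3 immunostaining and Hoechst nuclei; migration distance measured automatically on fixed wells at 120 h, normalized to glia migration. Exposure spanned five days of differentiation in N2 medium, seven test concentrations.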
# [2] = IUF_NPC3_neuronal_differentiation_120hr: Leibniz Research Institute for Environmental Medicine (IUF) 120-hour Neuronal Differentiation Assay (NPC3) (AID 2284301; active = hit-call score of the fitted dose curve at least 0.9, where 1 is the maximum; inactive = score below 0.9)
# Procedure, shortened: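 Primary human fetal neural progenitor spheres (GW 16-19, 0.3 mm) plated on poly-D-lysine/laminin in N2 medium, exposed from day 0 for 120 h with half-medium refresh at day 3. TUBB3+ cells as percent of Hoechst nuclei in migration area; DMSO baseline.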
# [3] = IUF_NPC4_neurite_length_120hr: Leibniz Research Institute for Environmental Medicine (IUF) 120-hour Neuronal Morphology Assay for Neurite Length (NPC4) (AID 2284302; active = hit-call score of the fitted dose curve at least 0.9, where 1 is the maximum; inactive = score below 0.9)
# Procedure, shortened: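 Human fetal cortex (GW 16-19) neural progenitor spheres, 0.3 mm, were plated on poly-D-lysine/laminin in N2 differentiation medium and exposed from day 0 for 120 h, half-feeding at day 3. Mean TUBB3+ neurite length (µm) came from skeletonized images, relative to DMSO.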
# [4] = IUF_NPC5_oligodendrocyte_differentiation_120hr: Leibniz Research Institute for Environmental Medicine (IUF) 120-hour Oligodendrocyte Differentiation Assay (NPC5) (AID 2284304);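 also: primary human fetal neural progenitor spheres plated to migrate and differentiate; share of O4-positive cells among Hoechst nuclei found by CNN image analysis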
# Procedure, shortened: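 Human primary NPC neurospheres migrating and differentiating on laminin for 120 h under continuous compound exposure (serial dilution, solvent control). Endpoint: percent O4+ oligodendrocytes among Hoechst nuclei, detected by CNN image analysis, with DMSO as negative control.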
# [5] = IUF_NPC4_neurite_area_120hr: Leibniz Research Institute for Environmental Medicine (IUF) 120-hour Neuronal Morphology Assay for Neurite Area (NPC4) (AID 2284305)
# Procedure, shortened: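 Human fetal cortex-derived neural progenitor spheres (0.3 mm, GW 16-19) plated on poly-D-lysine/laminin in N2 differentiation medium and exposed from day 0 for 120 h across 7 concentrations plus solvent control. Neurite area is mean pixel area per TUBB3-positive neuron via skeletonization, analysed relative to DMSO.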
# [6] = IUF_NPC2-5_cytotoxicity_72hr: Cytotoxicity Assessment at 72 hours in the Leibniz Research Institute for Environmental Medicine (IUF) Neural Progenitor Cell Migration and Differentiation Assay for Cytotoxicity (NPC2-5) (AID 2284306);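 also: LDH release into supernatant measured by resorufin fluorescence marking membrane damage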
# Procedure, shortened: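 Human fetal (GW 16-19) neural progenitor spheres, 0.3 mm, plated on poly-D-lysine/laminin in N2 differentiation medium and exposed from day 0 to 7 concentrations plus solvent control (DMSO ≤0.1%). LDH-dependent resazurin-to-resorufin fluorescence in supernatant at 72 h.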
# [7] = IUF_NPC2-5_cytotoxicity_120hr: Cytotoxicity Assessment at 120 hours in the Leibniz Research Institute for Environmental Medicine (IUF) Neural Progenitor Cell Migration and Differentiation Assay (NPC2-5) (AID 2284307);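 as to AC50: LDH released into supernatant as membrane damage marker via resorufin fluorescence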
# Procedure, shortened: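 Fluorescence (RFU) from LDH-driven resazurin reduction in medium supernatants measured loss of membrane integrity after 120 h of compound exposure of differentiating primary human neural progenitor spheres on an extracellular matrix.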
# [8] = IUF_NPC2-5_cell_number_120hr: Cell Number Assessment at 120 hours in the Leibniz Research Institute for Environmental Medicine (IUF) Neural Progenitor Cell Migration and Differentiation Assay (NPC2-5) (AID 2284308; active = hit-call score of the fitted dose curve at least 0.9, where 1 is the maximum; inactive = score below 0.9;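 also: count of Hoechst-stained nuclei in migration zone around plated human neural progenitor spheres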)
# Procedure, shortened: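 Cell number is taken as all Hoechst-positive nuclei detected in the area into which cells migrate out of the sphere, scored at 120 h and referenced to DMSO solvent control, which was kept at no more than 0.1%.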
# [9] = IUF_NPC2-5_viability_120hr: Viability Assessment at 120 hours in the Leibniz Research Institute for Environmental Medicine (IUF) Neural Progenitor Cell Migration and Differentiation Assay (NPC2-5) (AID 2284312; active = hit-call score of the fitted dose curve at least 0.9, where 1 is the maximum; inactive = score below 0.9)
# Procedure, shortened: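 Human fetal (GW 16-19) neural progenitor spheres of 0.3 mm were plated on poly-D-lysine/laminin in N2 differentiation medium and exposed from day 0 for 120 h, with half-medium refresh at day 3. Viability was read as alamar blue resazurin-to-resorufin fluorescence against DMSO.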
# [10] = CCTE_Deisenroth_5AR_NBTE_donor: CCTE's 5alpha-reductase NanoBRET Target Engagement Assay […], Deisenroth Lab (AID 2284319; active = hit-call score of the fitted dose curve at least 0.9, where 1 is the maximum; inactive = score below 0.9); details: actives raise or lower the signal
# Procedure, shortened: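 Donor NanoLuc luminescence at 460-20 nm is the read-out, serving artifact detection. Transiently expressed SRD5A2-NanoLuc in HEK293T; 5 h total chemical exposure, testosterone tracer added for the final 2 h; fitting bidirectional relative to DMSO baseline.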
# [11] = CCTE_Deisenroth_5AR_NBTE_acceptor: CCTE's 5alpha-reductase NanoBRET Target Engagement Assay - Autofluorescence Screen, Deisenroth Lab (AID 2284321; active = hit-call score of the fitted dose curve at least 0.9, where 1 is the maximum; inactive = score below 0.9;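 also: compound fluorescence in the acceptor channel under 460 nm excitation flags autofluorescence artifacts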); details: actives raise or lower the signal
# Procedure, shortened: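 Chemicals diluted to a nominal 100 uM in DMSO were scanned at 460 nm excitation. Samples were read in three independent runs (n=3). Gain or loss of acceptor signal was fitted relative to DMSO.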
# [12] = VALA_TUBHUV_Agonist_CellCount: Viability Assessment in the VALA Sciences human Umbilical Vein Endothelial Tubule Formation (TUBHUV) Agonism Assay (AID 2284309)
# Procedure, shortened: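 HUVEC co-cultured 1:3 with HDF for 3 days in 10 ng/ml VEGF, then compounds added in VEGF medium for a further 3 days (72 h). Nuclear-stain/CD31 imaging cell count. Positive-direction fit versus 0.1% DMSO vehicle.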
# [13] = VALA_TUBHUV_Antagonist_CellCount: Viability Assessment in the VALA Sciences human Umbilical Vein Endothelial Tubule Formation (TUBHUV) Antagonism Assay (AID 2284310)
# Procedure, shortened: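 HUVEC co-cultured with HDF (1:3) 3 days in 10 ng/ml VEGF, then 3 days with compounds in VEGF medium. Fixed, nuclear stain and CD31 immunofluorescence, imaged; cell counts fitted versus 0.1% DMSO, loss of signal read as lower viability.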
# [14] = VALA_TUBIPS_Agonist_TubuleLength: VALA Sciences human iPS-derived Endothelial Tubule Formation (TUBIPS) Agonism Assay (AID 2284311)
# Procedure, shortened: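 Human iPS-derived endothelial cells were exposed to compound for 72 h. Tubule formation was imaged by high-content fluorescence and scored as gain of signal relative to DMSO vehicle (agonist mode).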
# [15] = VALA_MIGHUV2_Bcatenin: VALA Sciences human Umbilical Vein Endothelial Cell Migration (MIGHUV) Assay, Nuclear Translocation of beta-Catenin after Recovery (AID 2284315)
# Procedure, shortened: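 HUVEC (4000 cells/well) scratch-wounded, dosed within 30 min over 6 concentrations in triplicate, recovered 24 h. After fixation, Hoechst and anti-beta-catenin immunofluorescence imaged for nuclear CTNB. Gain of signal versus 0.1% DMSO.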
# [16] = VALA_MIGHUV2_WoundArea: VALA Sciences human Umbilical Vein Endothelial Cell Migration (MIGHUV) Assay, Area of Scratch Wound after Recovery (AID 2284316)
# Procedure, shortened: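 HUVEC seeded at 9000 cells/well, scratched after 24 h; test chemical added within 30 min, 6-point concentration response in triplicate (0.1% DMSO vehicle). After 24 h wound recovery, cells fixed and Hoechst-stained nuclei in wound area imaged; Cytochalasin D reference control.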
# [17] = VALA_MIGHUV2_CellCount: Viability Assessment in the VALA Sciences human Umbilical Vein Endothelial Cell Migration (MIGHUV) Assay, Area of Scratch Wound after Recovery (AID 2284314)
# Procedure, shortened: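 Scratch-wounded HUVEC monolayers received test chemical within 30 min, 6-point concentration response in triplicate, 0.1 % DMSO vehicle. After 24 h wound recovery, fixed cells were Hoechst-stained and nuclei imaged; loss of signal versus DMSO indicates reduced viability.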
# IYD (gene 389434) = test: CCTE_GLTED_hIYD: CCTE's human Iodotyrosine Deiodinase (xIYD) Inhibition Assay, Great Lakes Toxicology and Ecology Division (GLTED) Lab (AID 2284317);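 also: cell-free human IYD enzyme made in baculovirus insect cells; iodide freed from monoiodotyrosine measured by cerium arsenite color change at 420 nm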
# Procedure, shortened: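 Human IYD expressed in a baculovirus-insect cell system was incubated 3 h with monoiodotyrosine and test chemical. Released iodide, separated on Dowex columns, was quantified by the Sandell-Kolthoff reaction at 420 nm; plates were normalized to MNT and DMSO/NaOH controls.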
# [18] = CCTE_Mundy_HCI_iCellGluta_NOG_NeuriteLength: CCTE's Neurite Outgrowth Assay in iCellGluta cells for Neurite Length, Mundy Lab (AID 2284318)
# Procedure, shortened: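 Automated high-content imaging of betaIII-tubulin (Alexa Fluor-488) and Hoechst-stained cells gave neurite length, normalized to the DMSO baseline.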
# [19] = VALA_TUBIPS_Antagonist_TubuleLength: VALA Sciences human iPS-derived Endothelial Tubule Formation (TUBIPS) Antagonist Assay (AID 2284313)
# Procedure, shortened: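 Cells grown 3 days with 10 ng/ml VEGF, then exposed to compounds in VEGF medium for another 3 days. After fixation, nuclear stain and CD31 immunofluorescence imaging gave mean total tubule length against 0.1% DMSO; suramin (100 uM) inhibition control.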
compound,measurement,setting,value
CN(C)CCCN1c2ccccc2Sc2ccc(Cl)cc21,AC50,[1],15 µM (active)
same,AC50,[2],7.59 µM (active)
same,AC50,[3],6.02 µM (active)
same,AC50,[4],0.756 µM (active)
same,AC50,[5],8.38 µM (active)
same,AC50,[6],15.3 µM (active)
same,AC50,[7],5.75 µM (active)
same,AC50,[8],12.8 µM (active)
same,AC50,[9],10.9 µM (active)
O=C1c2c(O)cccc2Cc2cccc(O)c21,outcome,[10],inactive
same,outcome,[11],inactive
O=C1OC(c2ccc(O)cc2)(c2ccc(O)cc2)c2ccccc21,outcome,[12],inactive
same,outcome,[13],inactive
same,outcome,[14],inactive
same,outcome,[15],inactive
same,outcome,[16],inactive
same,outcome,[10],inactive
same,outcome,[11],inactive
CCCCC(CC)COP(=O)(OCC(CC)CCCC)OCC(CC)CCCC (configuration not stated),outcome,[12],inactive
same,outcome,[13],inactive
same,outcome,[17],inactive
Cc1c(C)c2c(c(C)c1O)CCC(C)(COc1ccc(CC3SC(=O)NC3=O)cc1)O2 (configuration not stated),AC50,IYD (gene 389434),94.7 µM (active)
same,outcome,[10],inactive
same,outcome,[11],inactive
COC(=O)[C@H]1[C@H]2C[C@@H]3c4[nH]c5cc(OC)ccc5c4CCN3C[C@H]2C[C@@H](OC(=O)c2cc(OC)c(OC)c(OC)c2)[C@@H]1OC,outcome,[12],inactive
same,outcome,[14],inactive
same,outcome,[17],inactive
same,outcome,[16],inactive
O=C(O)c1[nH]n(-c2ccc(S(=O)(=O)O)cc2)c(=O)c1N=Nc1ccc(S(=O)(=O)O)cc1,AC50,[10],35 µM (active)
same,outcome,[11],inactive
Cc1ccc(-c2cc(C(F)(F)F)nn2-c2ccc(S(N)(=O)=O)cc2)cc1,outcome,[12],inactive
same,outcome,[13],inactive
same,outcome,[14],inactive
same,outcome,[17],inactive
same,outcome,[16],inactive
C/C=C/C=C/C(=O)O,outcome,[10],inactive
same,outcome,[11],inactive
CC(=O)CC(c1ccccc1)c1c(O)c2ccccc2oc1=O (configuration not stated),outcome,[1],inactive
same,outcome,[2],inactive
same,outcome,[3],inactive
same,outcome,[4],inactive
same,outcome,[5],inactive
same,outcome,[6],inactive
same,outcome,[7],inactive
same,outcome,[8],inactive
same,outcome,[9],inactive
same,outcome,[18],inactive
S=c1[nH]c2ccccc2s1,outcome,IYD (gene 389434),inactive
CCCCCCCCCCCCCCOS(=O)(=O)O,AC50,IYD (gene 389434),29.6 µM (active)
same,outcome,[10],inactive
same,outcome,[11],inactive
CCN(CC)CCOc1ccc(C(=C(Cl)c2ccccc2)c2ccccc2)cc1,AC50,IYD (gene 389434),16 µM (active)
same,outcome,[10],inactive
same,outcome,[11],inactive
O=Cc1ccccc1C=O,AC50,IYD (gene 389434),60.2 µM (active)
Nc1nc(Cl)nc2c1ncn2[C@H]1C[C@H](O)[C@@H](CO)O1,AC50,[12],1.56 µM (active)
same,outcome,[13],inactive
same,AC50,[19],1.78 µM (active)
same,AC50,[17],2.48 µM (active)
same,outcome,[15],inactive
same,AC50,[16],28.9 µM (active)
O=C1NC(=O)C(c2ccccc2)(c2ccccc2)N1,outcome,[1],inactive
same,outcome,[2],inactive
same,outcome,[3],inactive
same,outcome,[4],inactive
same,outcome,[5],inactive
same,outcome,[6],inactive
same,outcome,[7],inactive
same,outcome,[8],inactive
same,outcome,[9],inactive
OCC(O)CO,outcome,[1],inactive
same,outcome,[2],inactive
same,outcome,[3],inactive
same,outcome,[4],inactive
same,outcome,[5],inactive
same,outcome,[6],inactive
same,outcome,[7],inactive
same,outcome,[8],inactive
same,outcome,[9],inactive
same,outcome,[18],inactive
CCCCC(CC)COC(=O)CCCCCCCC(=O)OCC(CC)CCCC (configuration not stated),outcome,[10],inactive
same,outcome,[11],inactive
